PubChem BioAssay (NCATS)
Records with an inconclusive call do not appear. Active and inactive are the calls of the source. Unless noted, calls come from the whole dose curve; as a rule, active = well fitted curve in the direction sought with a large enough effect; inconclusive = small, poorly fitted or top-dose-only effect, or another doubt; inactive = no such curve, though single readings can be large; an effect the other way counts as inactive or inconclusive.

How the values were obtained:
[1] = Cell Viability - BJ (AID 421; calls by dose curve;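 note: potency is the fitted concentration of half-maximal effect; cells exposed to compound for 40 hours at 37 °C before readout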); settings: BJ fibroblast viability, qHTS
How it was run: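 Normal human BJ foreskin fibroblasts, 1500/well in complete medium, treated 40 hr at 37 °C. Cellular ATP by CellTiter-Glo luminescence; normalized to DMSO and 100 uM tamoxifen, AC50 from Hill fit.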

[2] = Cell Viability - Jurkat (AID 426;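 active = dose-dependent loss of cell ATP signal giving a full or clear fitted curve, ranked by lower potency value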; note: potency is the fitted concentration of half-maximal effect); settings: qHTS
How it was run: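 Cytotoxicity taken as drop in cellular ATP (CellTiter-Glo luminescence, 20 min room temperature) after 40 hr, 37C treatment of 5000 Jurkat Clone E6-1 cells per well; concentration-response fitted with Hill equation for AC50.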

[3] = Cell Viability - Hek293 (AID 427;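 active = compounds whose dose-response curve shows a full or clear partial loss of cell viability, called from curve shape rather than a numeric limit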;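 note: potency is the fitted concentration of half-maximal effect; cells exposed to compound for 40 hours at 37 °C before reading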); settings: qHTS
How it was run: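 HEK293 cells in complete medium were exposed to compound for 40 hr at 37 °C, then cellular ATP was read by CellTiter-Glo luminescence. Data were normalized to DMSO (basal) and 100 uM tamoxifen (100% inhibition), and AC50 came from Hill fits.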

[4] = Cell Viability - HepG2 (AID 433; calls by dose curve;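 note: potency is the fitted concentration of half-maximal effect; potency for ATP loss meaning cytotoxicity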); settings: qHTS
How it was run: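 Cytotoxicity is scored as loss of intracellular ATP in HepG2 cells exposed to compounds for 40 h. Concentration-response curves, normalized to DMSO and 100 uM tamoxifen, give AC50 values.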

[5] = Cell Viability - MRC5 (AID 434; calls by dose curve;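 note: potency is the fitted concentration of half-maximal effect; potency reflects cytotoxicity seen as loss of intracellular ATP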); settings: MRC5 lung fibroblast viability, qHTS
How it was run: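 AC50 values come from Hill-equation fits of intracellular ATP loss, measured by CellTiter-Glo luminescence. Normal lung fibroblasts (MRC5) had 40 hr compound treatment at 37 C, normalized between DMSO and 100 uM tamoxifen.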

[6] = Cell Viability - SK-N-SH (AID 435; calls by dose curve; note: potency is the fitted concentration of half-maximal effect); settings: SK-N-SH neuroblastoma cell viability qHTS
How it was run: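 Cells seeded at 1500 per well and incubated 5 hr at 37 °C. Compound added, then 40 hr at 37 °C. CellTiter-Glo added, 20 min at room temperature, luminescence read.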

[7] = target: Mitogen-activated protein kinase 10 (Mus musculus) (UniProt Q61831); assay: JNK3 AlphaScreen Assay (AID 530; active = well fitted curve in either direction with a large enough effect, not every such curve was filed as active;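 note: kinase came from lysate of stimulated human HepG2 cells; signal reports phosphorylation of biotinylated GST-cJun 1-79 at Ser73 with 10 µM ATP; % is set by controls: 0 for no effect and ±100 for the full control effect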); settings: JNK3 lysate, c-Jun phosphorylation; series mostly up to 57.1 µM
How it was run: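 qHTS titrations with 15 min compound pre-incubation before adding ATP (10 uM final). Read-out: AlphaScreen of Ser73-phosphorylated biotin-GST-cJun using HepG2 lysate JNK3 activated by IL-1β and TNFα.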

[8] = Cell Viability - N2a (AID 540); settings: N2a mouse neuroblastoma cell viability; activity change, negative = cytotoxicity: at 92.2 µM (top of the series);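 note: plate controls were DMSO alone for no effect and tamoxifen control for full effect; nearly all actives have a fitted effect of over 45% in size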
How it was run: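 CellTiter-Glo ATP luminescence, read 20 min after reagent at room temperature, reported viability following 40 h compound treatment at 37 °C. N2a mouse neuroblastoma cells seeded 1500/well; Hill equation gave AC50.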

[9] = Cell Viability - NIH 3T3 (AID 541); settings: NIH 3T3 cell viability, qHTS; activity change, negative = cytotoxicity: at 92.2 µM (top of the series);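 note: plate controls were DMSO alone for no effect and tamoxifen positive control for full effect; nearly all actives have a fitted effect of over 25% in size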
How it was run: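 Intracellular ATP (CellTiter-Glo luminescence, 20 min at room temperature) measured after 40 hr compound exposure at 37 °C of 1000 NIH 3T3 mouse fibroblasts/well in complete medium; AC50 derived by Hill-equation modelling of qHTS concentration-response curves.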

[10] = Cell Viability - HUV-EC-C (AID 542); settings: HUV-EC-C endothelial cell viability, qHTS; series mostly up to 92.2 µM; note: % is set by controls: 0 for no effect and ±100 for the full control effect; nearly all actives have a fitted effect of over 35% in size
How it was run: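 CellTiter-Glo luminescence measured ATP loss in HUV-EC-C cells (1000/well) after 40 hr compound exposure at 37 °C, in complete culture medium. Concentration-response data were Hill-fitted to give AC50.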

[11] = Cell Viability - H-4-II-E (AID 543); settings: H-4-II-E rat hepatoma viability; series mostly up to 92.2 µM; note: % is set by controls: 0 for no effect and ±100 for the full control effect; nearly all actives have a fitted effect of over 35% in size
How it was run: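 CellTiter-Glo luminescence (intracellular ATP) measured after 40 h compound exposure at 37 °C in H-4-II-E rat hepatoma cells seeded at 1500/well. Values are AC50s fitted with the standard Hill equation.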

[12] = Cell Viability - SH-SY5Y (AID 544); settings: SH-SY5Y neuroblastoma cell viability; viability change, negative = cytotoxic: at 92.2 µM (top of the series); note: nearly all actives have a fitted effect of over 55% in size
How it was run: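 Cytotoxicity measured via ATP-dependent luciferase luminescence (CellTiter-Glo) following 40 h, 37 °C exposure of 1500 SH-SY5Y cells per well. Concentration-response data were fitted with the standard Hill equation to give AC50.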

[13] = Cell Viability - Renal Proximal Tubule (AID 545); settings: renal proximal tubule cells viability, primary cells of rat origin; series mostly up to 91.7 µM; note: nearly all actives have a fitted effect of over 40% in size
How it was run: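 Cytotoxicity is scored as a concentration-dependent drop in cellular ATP in primary rat renal proximal tubule cells exposed for 40 hr. AC50 derives from Hill modelling.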

[14] = Cell Viability - Mesenchymal (AID 546); settings: mesenchymal cells viability, qHTS; series mostly up to 91.7 µM;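 note: cells exposed to compound for 40 hours before reading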
How it was run: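 CellTiter-Glo luminescence (intracellular ATP, 20 min room temperature) after 40 hr compound exposure at 37 °C of 1000 glomerulus-derived human kidney mesenchymal cells/well; AC50 values obtained by fitting qHTS concentration-response data to the Hill equation.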

[15] = Cellular Toxicity (caspase-3) HepG2 (AID 654); settings: HepG2 caspase-3 activation, luminescence; series mostly up to 92.2 µM;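 note: cells exposed to compound for 16 hours before reading; 0% = DMSO alone and 100% = caspase signal from 100 µM tamoxifen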
How it was run: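 Caspase 3/7 activation is measured as a luminescence increase (aminoluciferin substrate) after 16 h compound exposure of human hepatocarcinoma HepG2 cells. AC50 values are Hill fits, scaled between DMSO baseline and 100 uM tamoxifen stimulation.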

[16] = Cellular Toxicity (caspase-3) Jurkat (AID 655); settings: Jurkat caspase-3 activation, luminescence; caspase-3 activation: at 92.2 µM (top of the series), DMSO = 0%, tamoxifen = 100%;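 note: cells exposed to compound for 16 h at 37 °C before reading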
How it was run: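 Caspase 3/7 activation is scored as increased luminescence in Jurkat cells cultured with compound for 16 hours in complete medium. AC50 values come from Hill fits of qHTS concentration-response data normalized to DMSO and 100 uM tamoxifen controls.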

[17] = Cellular Toxicity (caspase-3) HUV-EC-C (AID 656); settings: HUV-EC-C cells, caspase-3 activation (apoptosis), vehicle = 0, 100 µM tamoxifen = 100%; series mostly up to 92.2 µM
How it was run: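 Read-out: luminescence proportional to caspase 3/7 activity, measured 20 min after adding Caspase-Glo 3/7 reagent. Cells (HUV-EC-C) had received compound for 16 hr at 37°C. Increases relative to DMSO and 100 uM tamoxifen gave concentration-response AC50 values.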

[18] = Cellular Toxicity (caspase-3) SHSY5Y (AID 657); settings: SH-SY5Y caspase-3 activation, DMSO zero, 10 µM staurosporine = 100%; series mostly up to 91.7 µM;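 note: cells exposed to compound for 16 hours at 37 °C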
How it was run: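 Cells plated and incubated 5 h at 37 °C, dosed over a concentration range, incubated 16 h, then given Caspase-Glo 3/7 reagent for 1 h at room temperature before luminescence reading. Staurosporine (10 uM) defined full stimulation.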

[19] = Cellular Toxicity (caspase-3) BJ (AID 658); settings: BJ fibroblasts, luminescence, normalized: DMSO 0%, staurosporine 100%; series mostly up to 91.7 µM
How it was run: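 Caspase-Glo 3/7 luminescence, read 1 hr after reagent at room temperature, in normal BJ fibroblasts exposed 16 hours at 37 °C. AC50 values from Hill-equation concentration-response, scaled between DMSO basal and 10 uM staurosporine as 100%.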

[20] = Cellular Toxicity (caspase-3) MRC-5 (AID 659); settings: MRC-5 cells, luminescence, normalized: DMSO 0%, 10 µM staurosporine 100%; series mostly up to 91.7 µM
How it was run: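 Luminescent Caspase-Glo 3/7 read-out (1 h, room temperature) after a 16 h, 37 °C compound exposure of MRC-5 lung fibroblasts at 1500 cells/well. Concentration-response AC50 from Hill equation; 0% DMSO, 100% 10 uM staurosporine.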

CCOC(C)(C)C
inactive: Potency [1] > 92 µM | Potency [2] > 92 µM | Potency [3] > 92 µM | Potency [4] > 92 µM | Potency [5] > 92 µM | Potency [6] > 92 µM | outcome [7] | activity change, negative = cytotoxicity [8] -6.59% | Potency [9] | Potency [10] | Potency [11] | Potency [12] | Potency [13] | Potency [14] | Potency [15] | caspase-3 activation [16] -1.17% | outcome [17] | outcome [18] | outcome [19] | outcome [20]

COc1cccc2sc(N)nc12
inactive: Potency [1] > 92 µM | Potency [2] > 92 µM | Potency [3] > 92 µM | Potency [4] > 92 µM | Potency [5] > 92 µM | Potency [6] > 92 µM | outcome [7] | activity change, negative = cytotoxicity [8] -10.1% | Potency [9] | Potency [10] | Potency [11] | Potency [12] | Potency [13] | Potency [14] | Potency [15] | caspase-3 activation [16] -0.447% | outcome [17] | outcome [18] | outcome [19] | outcome [20]

Cc1ccc2ccccc2c1[N+](=O)[O-]
inactive: Potency [1] > 92 µM | Potency [2] > 92 µM | Potency [3] > 92 µM | Potency [4] > 92 µM | Potency [5] > 92 µM | Potency [6] > 92 µM | outcome [7] | activity change, negative = cytotoxicity [8] -10.2% | Potency [9] | Potency [10] | Potency [11] | Potency [12] | Potency [13] | Potency [14] | Potency [15] | caspase-3 activation [16] -0.271% | outcome [17] | outcome [18] | outcome [19] | outcome [20]

CCCC(C)CO (configuration not stated)
inactive: Potency [1] > 92 µM | Potency [2] > 92 µM | Potency [3] > 92 µM | Potency [4] > 92 µM | Potency [5] > 92 µM | Potency [6] > 92 µM | outcome [7] | activity change, negative = cytotoxicity [8] 3.82% | Potency [9] | Potency [10] | Potency [11] | Potency [12] | Potency [13] | Potency [14] | Potency [15] | caspase-3 activation [16] 0.921% | outcome [17] | outcome [18] | outcome [19] | outcome [20]

NC(=O)NC(N)=O
inactive: Potency [1] > 92 µM | Potency [2] > 92 µM | Potency [3] > 92 µM | Potency [4] > 92 µM | Potency [5] > 92 µM | Potency [6] > 92 µM | outcome [7] | activity change, negative = cytotoxicity [8] -8.97% | Potency [9] | Potency [10] | Potency [11] | Potency [12] | Potency [13] | Potency [14] | Potency [15] | caspase-3 activation [16] 0.487% | outcome [17] | outcome [18] | outcome [19] | outcome [20]

CC(=O)c1ccccc1[N+](=O)[O-]
inactive: Potency [1] > 92 µM | Potency [2] > 92 µM | Potency [3] > 92 µM | Potency [4] > 92 µM | Potency [5] > 92 µM | Potency [6] > 92 µM | outcome [7] | activity change, negative = cytotoxicity [8] -16.5% | Potency [9] | Potency [10] | Potency [11] | Potency [12] | Potency [13] | Potency [14] | Potency [15] | caspase-3 activation [16] 0.506% | outcome [17] | outcome [18] | outcome [19] | outcome [20]

CCC(C)(C)C
inactive: Potency [1] > 92 µM | Potency [2] > 92 µM | Potency [3] > 92 µM | Potency [4] > 92 µM | Potency [5] > 92 µM | Potency [6] > 92 µM | outcome [7] | activity change, negative = cytotoxicity [8] -21.6% | Potency [9] | Potency [10] | Potency [11] | Potency [12] | Potency [13] | Potency [14] | Potency [15] | caspase-3 activation [16] -0.787% | outcome [17] | outcome [18] | outcome [19] | outcome [20]

CCCC=O
inactive: Potency [1] > 92 µM | Potency [2] > 92 µM | Potency [3] > 92 µM | Potency [4] > 92 µM | Potency [5] > 92 µM | Potency [6] > 92 µM | outcome [7] | activity change, negative = cytotoxicity [8] -20.1% | Potency [9] | Potency [10] | Potency [11] | Potency [12] | Potency [13] | Potency [14] | Potency [15] | caspase-3 activation [16] -0.873% | outcome [17] | outcome [18] | outcome [19]

Cc1ccc(N(C)C)cc1
inactive: Potency [1] > 92 µM | Potency [2] > 92 µM | Potency [3] > 92 µM | Potency [4] > 92 µM | Potency [5] > 92 µM | Potency [6] > 92 µM | outcome [7] | activity change, negative = cytotoxicity [8] -13.1% | Potency [9] | Potency [10] | Potency [11] | Potency [12] | Potency [13] | Potency [14] | Potency [15] | caspase-3 activation [16] 2.02% | outcome [17] | outcome [18] | outcome [19]

Cc1c(N)cccc1[N+](=O)[O-]
inactive: Potency [1] > 92 µM | Potency [2] > 92 µM | Potency [3] > 92 µM | Potency [4] > 92 µM | Potency [5] > 92 µM | Potency [6] > 92 µM | outcome [7] | activity change, negative = cytotoxicity [8] 3.87% | Potency [9] | Potency [10] | Potency [11] | Potency [12] | Potency [13] | Potency [14] | Potency [15] | caspase-3 activation [16] 2.77% | outcome [17] | outcome [18] | outcome [19]

O=C1CCCCC1
inactive: Potency [1] > 92 µM | Potency [2] > 92 µM | Potency [3] > 92 µM | Potency [4] > 92 µM | Potency [5] > 92 µM | Potency [6] > 92 µM | outcome [7] | activity change, negative = cytotoxicity [8] -6.92% | Potency [9] | Potency [10] | Potency [11] | Potency [12] | Potency [13] | Potency [14] | Potency [15] | caspase-3 activation [16] 1% | outcome [17] | outcome [18] | outcome [19] | outcome [20]
